# Only some compounds are listed: those with a hit (about 3.6% of all), similar ones and a draw of the others.
# TRHR enhancer: qHTS for Small Molecule Agonists and Allosteric Enhancers of Human TRH Receptor: Primary Screen for Enhancers; Thyrotropin-releasing hormone receptor (Homo sapiens), P34981; TRHR cells, fluo-8 calcium fluorescence, EC20 TRH enhancement; enhancement, % at 2 µM; 0.66% of 360,000 active; in the data active means enhancement above about 30%; further: 0% is about no effect
# Target sequence (P34981 whole entry, looked up): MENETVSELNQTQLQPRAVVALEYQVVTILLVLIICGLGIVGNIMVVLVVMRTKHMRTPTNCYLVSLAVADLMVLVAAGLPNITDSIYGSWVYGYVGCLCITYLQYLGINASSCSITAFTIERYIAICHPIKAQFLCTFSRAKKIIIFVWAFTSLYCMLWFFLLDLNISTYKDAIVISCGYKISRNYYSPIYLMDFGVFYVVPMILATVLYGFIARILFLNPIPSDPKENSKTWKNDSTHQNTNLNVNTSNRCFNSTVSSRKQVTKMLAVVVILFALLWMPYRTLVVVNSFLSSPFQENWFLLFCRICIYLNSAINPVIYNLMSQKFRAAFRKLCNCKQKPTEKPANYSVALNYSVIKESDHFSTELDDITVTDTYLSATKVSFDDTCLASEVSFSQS
#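 Enhancer read-out: after compound pinning and an initial kinetic agonist-mode read, an EC20 of TRH (10 nM final) was injected and fluo-8 calcium signal (Ex 480/Em 530) followed at 1 s/cycle for 100 cycles in TRHR-expressing cells.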
# D1 antag: Antagonist of Human D 1 Dopamine Receptor: qHTS | D(1A) dopamine receptor (Homo sapiens), P21728 | HEK293 TREx D1 cells, calcium flux, dopamine EC80; stronger effect = lower value | activity change, negative = inhibition, % at 10 µM | 3.2% of 360,000 active | AID 504652, 2011; in the data active means activity change below about -30%; further: on the % scale 0 is the no-effect control and ±100 the full control effect
#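 Tetracycline-induced HEK293 Trex D1 cells, force-coupled to calcium, dye-loaded; compounds added and read 180 s, then EC80 dopamine added and calcium flux tracked kinetically another 180 s.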
# TRHR agonist: qHTS for Small Molecule Agonists and Allosteric Enhancers of Human TRH Receptor: Primary Screen for Agonists. TRHR cells, calcium flux fluo-8, FDSS agonist mode. 0.18% of 360,000 active. AID 493084, 2011. activation, % at 2 µM; further: 0% is about no effect
#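 Agonist-mode FDSS calcium read (Ex 480/Em 530, 1 s cycles) in 1536-well TRHR cells with fluo-8 dye, after 10-cycle baseline and 23 nL compound addition; TRH at EC20 (10 nM final) added afterwards for the enhancer phase.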
# D1 agonist: Allosteric Agonists of the Human D1 Dopamine Receptor: qHTS | 1% of 360,000 active | HEK293 T-REx D1 cells, calcium flux, agonist mode | D(1A) dopamine receptor (Homo sapiens), P21728 | activation, % at 2 µM | AID 504660, 2011; further: 0% is about no effect
#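 Agonism was scored from calcium flux recorded over 180 s (1 read/s) after pintool compound addition, following a 10-cycle baseline. Cells were inducible force-coupled HEK293 TREx D1, plated overnight at 30 C and loaded with no-wash calcium dye.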
# D1 potentiator: Potentiators of Human D1 Dopamine Receptor: qHTS. D(1A) dopamine receptor (Homo sapiens), P21728. HEK293 TREx D1 cells, calcium flux, dopamine EC20 potentiation. potentiation, % at 10 µM. 0.036% of 360,000 active. AID 504651, 2011; in the data active means potentiation above about 30%; further: 0% is about no effect
# LDHA inh: qHTS assay for inhibitors of human lactate dehydrogenase; AID 1347041, 2019; 0.15% of 480,000 active; L-lactate dehydrogenase A chain (Homo sapiens), P00338; purified LDHA, NADH/diaphorase-resazurin fluorescence; stronger effect = lower value; activity change, % (values are at about 110 or 230 µM); in the data active means activity change below about -30%;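 further: plate controls were DMSO wells for no effect and wells without enzyme for full effect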
#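 Remaining NADH was detected by diaphorase (0.133 mg/mL) converting 37 µM resazurin to fluorescent resorufin, read at 0 and 20 minutes. The preceding 5-minute room-temperature reaction used 2 nM LDHA, 0.2 mM sodium pyruvate and 0.06 mM NADH at pH 7.4.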
# * marks the source's active call; other numbers are inactive results; / = no result shown; ! = not confirmed by another sample. Unless noted, no stated cut-off is given here; in the data, active means activation above about 30%; inactive means the rest.
SMILES,TRHR enhancer,D1 antag,TRHR agonist,D1 agonist,D1 potentiator,LDHA inh
Cc1ccc(C(=O)NCC(=O)N(C)Cc2ccccc2C)s1,/,/,/,/,/,-9.2
CCCCn1c(NC(=O)c2ccccc2)c(C#N)c2nc3ccccc3nc21,-11.3,-3.8,10.5,34.7*,-0.7,14.7
CCOc1ccc(NC(=O)c2ccc(F)c(S(=O)(=O)NCc3ccc4c(c3)OCO4)c2)cc1,-0.2,-33.9*,-0.7,4.2,0.2,-10.0
C=CCNc1nc2c(c(=O)[nH]c(=O)n2C)n1Cc1ccccc1Cl,/,/,/,/,/,-12.9
Cc1cc(C)n(-c2nc(SCCN(C)C)c3c4c(sc3n2)CCCC4)n1,37.8*,2.9,0.1,10.9,3.0,-2.5
COc1ccc(C(=O)Nc2ccc(S(=O)(=O)NCC3CCCO3)cc2)cc1 (stereo unspecified),/,/,/,/,/,7.5
C/C=C/c1ccc(OC(C)=O)c(OC)c1,1.5,9.5,-0.6,-3.5,-0.8,3.6
CC(=O)c1c(C)[nH]c(C(=O)C(C)n2cnc3c2c(=O)n(C)c(=O)n3C)c1C (stereo unspecified),/,/,/,/,/,-0.7
CC(C)Cn1c(=O)c2sccc2n(CC(=O)NCC2CCCO2)c1=O (stereo unspecified),/,/,/,/,/,-3.5
O=C(Oc1ccc(O)cc1)C12CC3CC(CC(C3)C1)C2,-3.3,-7.7,8.7,40.9*,20.9,3.1
N#Cc1nc(NCC(F)F)c2ncn(-c3cccc(Cl)c3)c2n1,-0.4,-49.3*,0.4,0.1,-1.3,-0.4
CCOc1ccc(NC(=O)N2CCN(Cc3ccc4c(c3)OCO4)CC2)cc1,0.5,-77.6*,-2.2,2.3,-8.7,1.7
CC(CCN1CCN(c2ccccc2)CC1)c1ccccc1 (stereo unspecified),4.6,-54.5*,0.1,1.1,-8.0,0.3
Cc1ccc(-n2c(C)cc(/C=C3\SC(=O)NC3=O)c2C)cc1,-2.5,-36.2*,-0.8,10.3,-6.2,-1.1
Cc1ccc(C)c(S(=O)(=O)c2nnn3c2nc(NC2CCCC2)c2sccc23)c1,-8.3,-24.3,0.1,1.6,-4.8,1.2
COC(=O)c1nn(-c2ccccc2)c(=O)cc1O,-9.0,4.8,0.3,1.2,0.8,2.0
CCCCn1c(CNC(=O)CCC)nc2ccccc21,2.7,-33.6*,-0.5,-1.0,1.2,-0.2
CCOC(=O)/C(=C\C=C1/Sc2ccccc2N1CC)C(C)=O,13.4,-29.2,71.2*,289.6*,-1.4,1.4
Cn1nnnc1SCCNCc1ccc(OCc2ccc(Cl)cc2)cc1,-4.1,-9.4,1.2,46.4*,-1.1,3.2
CCOc1ccc(C(C)NC(=O)Cc2nn(C)c(=O)c3ccccc23)cc1 (stereo unspecified),/,/,/,/,/,3.5
CCOC(=O)c1ccc(N=c2sc(C(=O)OC)cc(=O)n2CCCN2CCOCC2)cc1,0.1,-40.5*!,0.3,3.5,-8.7,-0.1
O=C(CSc1ccc2ccccc2c1)Nc1ccncc1,-0.3,/,0.2,11.9,-4.3,4.2
CCNC(=S)NNC(=O)c1cc(CC(C)C)nc2ccccc12,-5.3,-46.0*,0.0,1.8,-0.7,-6.1
COc1ccc(C(=O)NCc2nnc(SCC(=O)c3ccccc3)o2)cc1,-0.8,3.7,-0.9,1.9,-3.8,0.5
O=C(CSc1nc2cc(Cl)ccc2o1)NCc1ccco1,/,/,/,/,/,7.3
CCOc1ccccc1CN1CCC(CO)(CCOc2ccccc2)CC1,5.3,16.1,-0.3,30.5*,-1.4,-6.0
CCOC(=O)CCc1c(C)c2ccc(OC(C)C(=O)OCC)c(C)c2oc1=O (stereo unspecified),11.5,-40.5*,-0.6,17.9,-12.2,0.6
COc1cc(/C=C2\SC(=Nc3ccc(Cl)c(C(=O)O)c3)NC2=O)c(Br)c(Br)c1O,92.8*,36.4,211.8*,323.6*,21.4,-32.9*
